About 79,000 compounds went through this panel and 15% of them were active in at least one assay; those are over-represented in the sample as a whole. Unmarked numbers belong to inactive results. Calls of active or inactive are those of the source. Cut-off read from the data, not from the text of the source: active = growth inhibition above about 70%; inactive = the rest.

A short description of one assay: NCI Yeast Anticancer Drug Screen. Data for the rad18 strain (AID 177). The note with it: S. cerevisiae rad18 mutant growth inhibition; at 33.0 µM; hits give high values. In outline:
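Vehicle-treated cultures served as the baseline for scoring compound-induced growth inhibition in DNA-repair-mutant yeast.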
On to `C=CC(C)(O)CCC1C(=C)C(O)CC2C(C)(C)CCCC12C` (centres undefined), for which the growth inhibition is 49%. As to `S=C(Nc1ccc(Cl)c(Cl)c1)SCc1ccc2c(c1)OCO2`, the growth inhibition was 99% (active).

Consider `COc1cc(C2C3=C(COC3=O)Oc3cc4c(cc32)OCO4)ccc1O` (centres undefined), for which the growth inhibition is 32%. Consider `S=C(Nc1ccc(Cl)cc1)SC1CCCCC1`, for which the growth inhibition was 97% (active). With `Nc1nc(-c2cccnc2)cc(-c2cc(-c3cccnc3)nc(N)n2)n1`, the growth inhibition is -18%. Same read-out and setting: under `COC1=CC(=O)C2C(C1=O)C(c1ccc(Cl)cc1)[C@@H]2C` (some centres undefined) stands 99% (active); under `c1ccc(-c2nc3cccnc3s2)cc1`, -6%. In the case of `O=[N+]([O-])c1cc(CCl)ccc1CCl`, the growth inhibition is 98% (active).

Consider `COc1ccc(/C=C2\SC(=S)N(/C=C/c3nc4ccccc4[nH]c3=O)C2=O)cc1OC`, for which the growth inhibition is 67%. Turning to `CCCN(CCC)CC(O)c1cc(-c2ccc(Cl)cc2)nc2c(C)c(Cl)ccc12` (centres undefined), the growth inhibition was 96% (active). As for `O=C(Nc1ccccc1)OCCc1ccc(Cl)c(Cl)c1`, the growth inhibition was 45%.

Consider `C#CCCCc1ccccc1`, for which the growth inhibition is -28%. For `CC(=O)Cc1ccc[cH-]1.[Fe+2].c1cc[cH-]c1`, the growth inhibition was 10%. For `Cc1cc(I)ccc1N`, the growth inhibition was 85% (active).

For `FC(F)(F)c1cc(NC(=S)N2c3ccccc3-n3cccc3C2c2cccnc2)cc(C(F)(F)F)c1` (centres undefined), the growth inhibition was -2%.

Regarding `CC(C)(CN1CCCCC1)C(=O)CC(SCCS(=O)(=O)O)c1ccc(Br)cc1` (centres undefined), the growth inhibition is 25%. For the molecule `C[Si](C)(C)CNC(=O)OCc1ccccc1`, the growth inhibition was 17%. With `CC(C(=O)N1C(=O)N(C(=O)[C@H](C)C(O)c2ccccc2)[C@H](c2ccccc2)[C@H]1c1ccccc1)[C@@H](O)c1ccccc1` (some centres undefined), the growth inhibition is 45%. With `Oc1cccc2c(Cl)ccnc12`, the growth inhibition is 92% (active). Same read-out and setting: under `O=C1C=CC(=C(c2ccccc2)c2ccccc2)c2ccccc21` stands 4%.

Regarding `S=C(S)NN1CCOCC1`, the growth inhibition is 50%.

The same assay, now with this note: S. cerevisiae rad18 mutant growth inhibition; at 100.0 µM; hits give high values.
Turning to `C/C(=N\NC(=S)SCc1ccccc1)c1ccccn1`, the growth inhibition is 91% (active). On the same count and under the same terms, under `CC[C@@]1(O)C(=O)OCc2c1cc1n(c2=O)Cc2cc3c(N)cccc3nc2-1` stands -23%; under `CN(C)c1ccc(Sc2ccc3nc(N)nc(N)c3c2)cc1`, 11%; under `CC(=O)OCCOCNC(=S)N/N=C(\C)c1cnccn1`, 82% (active). Still for that read-out and setting: under `COc1ccc(C2c3cc4c(cc3OC(C)(O)C2C)OCO4)c(OC)c1` (centres undefined) stands 97% (active); under `COc1cc(C2SCC(=O)N2c2ccc(-c3ccc(-n4c(-c5ccccc5)nc5ccccc5c4=O)cc3)cc2)cc(OC)c1OC` (centres undefined), 1%; under `COc1ccc(Br)c(C(=O)Sc2nnnn2-c2cccc(Cl)c2)c1`, 93% (active). As for `O=C(NNc1ccnc2cc(Cl)ccc12)/C(=C\c1ccccc1Cl)NC(=O)c1ccccc1`, the growth inhibition is 67%. Same read-out and setting: under `CSC(=S)Nc1cccc(C)n1` stands 69%; under `O=C(/C=C\c1ccc(Cl)cc1Cl)c1cccs1`, 84% (active). For `COc1ccc(-c2cn(-c3ccc(I)cc3)c3ncnc(N)c23)cc1`, the growth inhibition was 0%. Turning to `CN(C)c1ccc(C(C#N)=C(C#N)C#N)cc1`, the growth inhibition was 39%. With `COc1cc(/C=C2\CCc3ccccc3C2=O)cc(OC)c1OC`, the growth inhibition is 73% (active). In the case of `CC(C)/C(Cl)=N\OC(=O)Nc1cccc(Cl)c1`, the growth inhibition is -1%. Turning to `CC1(C)[C@@H]2CC[C@]1(C)[C@H](OC(=O)CSC#N)C2`, the growth inhibition was 96% (active). The same measure, in the same setting: under `NNC(=O)CCc1ccc2ccc3ccccc3c2c1` stands 66%; under `COc1ccc(/C(C)=N/OC(=O)c2c(-c3ccccc3Cl)noc2C)cc1CN1CCOCC1`, 74% (active).

Consider `C=CC(C)(O)CCC1C(=C)C(O)CC2C(C)(C)CCCC12C` (centres undefined), for which the growth inhibition is 80% (active).

In the case of `S=C(Nc1ccc(Cl)c(Cl)c1)SCc1ccc2c(c1)OCO2`, the growth inhibition was 96% (active).

Regarding `COc1cc(C2C3=C(COC3=O)Oc3cc4c(cc32)OCO4)ccc1O` (centres undefined), the growth inhibition was 80% (active).

In the case of `S=C(Nc1ccc(Cl)cc1)SC1CCCCC1`, the growth inhibition was 98% (active).

For `Nc1nc(-c2cccnc2)cc(-c2cc(-c3cccnc3)nc(N)n2)n1`, the growth inhibition is -28%. For the molecule `COC1=CC(=O)C2C(C1=O)C(c1ccc(Cl)cc1)[C@@H]2C` (some centres undefined), the growth inhibition is 99% (active). Take `c1ccc(-c2nc3cccnc3s2)cc1`: the growth inhibition was -15%. As for `O=[N+]([O-])c1cc(CCl)ccc1CCl`, the growth inhibition is 97% (active). As for `COc1ccc(/C=C2\SC(=S)N(/C=C/c3nc4ccccc4[nH]c3=O)C2=O)cc1OC`, the growth inhibition is 85% (active). Still for that read-out and setting: under `CCCN(CCC)CC(O)c1cc(-c2ccc(Cl)cc2)nc2c(C)c(Cl)ccc12` (centres undefined) stands 94% (active).

For `O=C(Nc1ccccc1)OCCc1ccc(Cl)c(Cl)c1`, the growth inhibition was 53%. As for `C#CCCCc1ccccc1`, the growth inhibition was 65%. Same read-out and setting: under `CC(=O)Cc1ccc[cH-]1.[Fe+2].c1cc[cH-]c1` stands 35%.

For the molecule `Cc1cc(I)ccc1N`, the growth inhibition is 87% (active).

`FC(F)(F)c1cc(NC(=S)N2c3ccccc3-n3cccc3C2c2cccnc2)cc(C(F)(F)F)c1` (centres undefined): the growth inhibition is -2%. Consider `CC(C)(CN1CCCCC1)C(=O)CC(SCCS(=O)(=O)O)c1ccc(Br)cc1` (centres undefined), for which the growth inhibition is 55%.

As to `C[Si](C)(C)CNC(=O)OCc1ccccc1`, the growth inhibition was 49%. Take `CC(C(=O)N1C(=O)N(C(=O)[C@H](C)C(O)c2ccccc2)[C@H](c2ccccc2)[C@H]1c1ccccc1)[C@@H](O)c1ccccc1` (some centres undefined): the growth inhibition is 53%. `Oc1cccc2c(Cl)ccnc12`: the growth inhibition is 97% (active). Still for that read-out and setting: under `O=C1C=CC(=C(c2ccccc2)c2ccccc2)c2ccccc21` stands 2%; under `S=C(S)NN1CCOCC1`, 72% (active).

Source of the values: PubChem BioAssay (NCI).
